These results are taken from PubChem BioAssay (NCI).

SMILES strings stand for the structures. About 83,000 compounds went through this panel and 20% of them were active in at least one assay; those are over-represented in the sample as a whole.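 Activity criterion: percent growth below 10, measured after cells in 96-well plates were exposed to a single compound concentration for 48 hours.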 Calls of active or inactive are those of the source.

The subject of the test is SK-MEL-28 melanoma. The test can be described thus: NCI-60 one-dose screen, 48 h (100 = growth as untreated, 0 = no growth, -100 = all killed). Conditions: 10 µM unless noted.
For the compound `COc1cc(Cl)cc(-c2nn(-c3cccc(NC(=O)c4cc(C(F)(F)F)cc(C(F)(F)F)c4)c3)cc2-c2ccncc2)c1`, the growth is 78.8% (inactive). In the case of `O=C(Oc1ccccc1)C(Br)C(Br)c1ccccc1` (stereo not given) it was 111% (inactive); in that of `c1cc[n+](Cc2ccnc3ccccc23)cc1`, 104% (inactive). To `CCCCOP(=O)(OCCCC)C(C(=O)OCC)C(CC(=O)OCC)C(=O)OCC` (stereo not given) belongs 104% (inactive); to `CCCCCc1c(C)[nH]c(/C=C2\N=C(c3ccc[nH]3)C=C2Oc2ccccc2)c1C`, -95.1% [100 µM] (active); to `c1ccc(-c2n(Cc3ccc4ccccc4c3)cc[n+]2Cc2ccc3ccccc3c2)cc1`, -84.2% (active). Regarding `CC[C@@H](c1ccc(O)c(O)c1)[C@@H](CC)c1ccc(O)c(O)c1`, the growth is 87.1% (inactive). In the case of `COc1ccc(-c2cnc(SCC(=O)Nc3ccc(-c4nc5ccccc5s4)cc3)n2-c2ccc(OC)cc2)cc1` it was 120% (inactive).

With `O=C(Nc1ccccc1S)c1ccccc1`, the growth was 112% (inactive). To `Cc1sc2nc(NCc3ccccc3)[nH]c(=O)c2c1C` belongs 69.5% (inactive). As to `CCCCCCCCCCNCCSS(=O)(=O)O`, the growth is 51.5% (inactive). Turning to `O=C1CSC(c2ccccc2Cl)N1c1nnc(Cn2nnc3ccccc32)o1` (stereo not given), the growth is 92.8% (inactive).

`O=C(Nc1nc(-c2ccc(Cl)cc2)cs1)c1cc(-c2ccc(Br)cc2)nc2ccc(Cl)cc12`: the growth was 52.9% (inactive).

For the compound `NS(=O)(=O)c1ccc(-n2ncc3c(SCc4ccccc4)ncnc32)cc1`, the growth is 107% (inactive). In the case of `C[C@]12CC[C@H](O)CC1=CC[C@@H]1[C@@H]2CC[C@]2(C)C(c3cccnc3)=CC[C@@H]12` it was 33.8% (inactive).
